The panel holds about 79,000 compounds, 15% with a hit somewhere; the sample as a whole holds those more often. Activity calls are given as the source filed them. Rule as the data show it: active = growth inhibition above about 70%; inactive = the rest.

One experiment in a line: NCI Yeast Anticancer Drug Screen. Data for the cln2 rad14 strain (AID 165).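 Also: 0% = growth equal to vehicle treated cultures.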 Particulars: S. cerevisiae cln2 rad14 strain, at 50.0 µM, stronger effect = higher value. The method, boiled down:
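Each compound was tested on cln2 rad14 yeast. Inhibition of growth was calculated against vehicle-exposed controls.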
For `CCC(c1ccc(OC)cc1)C(O)(CC)c1ccc(OC)cc1` (stereo not given), the growth inhibition is 98% (active).

Regarding `Cc1c(Cl)c(S(N)(=O)=O)cc2c1NC=NS2(=O)=O`, the growth inhibition was 22.4% (inactive).

Consider `CCCCCCCCNc1ncnc2c1cnn2C`, for which the growth inhibition was 98.8% (active).

`Cc1cc(N)c(C)c2c1[nH]c1ccc(Br)cc12`: the growth inhibition was 17.7% (inactive).

Regarding `C(=C\c1cnnc2ccccc12)/c1ccco1`, the growth inhibition is 80.8% (active).

Regarding `Cc1cc(N(CCCCl)CCCCl)ccc1C=Nc1cccc(Cl)c1`, the growth inhibition was -21.6% (inactive).

For the compound `CCC[CH2][Sn]([CH2]CCC)([O]C(=O)c1cc(F)ccc1F)[O]C(=O)c1cc(F)ccc1F`, the growth inhibition was 70.4% (active).

In the case of `O=[N+]([O-])c1ccc(N2N=NC(CN3CCOCC3)C2N2CCOCC2)cc1` (stereo not given), the growth inhibition is 24.5% (inactive).

As for `O=CC(I)=C(c1ccccc1)c1ccccc1`, the growth inhibition was 89.8% (active).

Turning to `CCC/C(=N\O)S(=O)(=O)c1ccc(NN=O)nc1`, the growth inhibition was 34.5% (inactive).

Take `COc1cc(Cc2n[nH]c(=S)n2-c2ccccc2)c(S(N)(=O)=O)cc1OC`: the growth inhibition is 8.55% (inactive).

Regarding `CC(=O)Nc1ccc(C(C)(C)c2ccc(C)cc2)cc1`, the growth inhibition was 3.75% (inactive).

As for `CC(C)=NOc1ccc([N+](=O)[O-])cc1[N+](=O)[O-]`, the growth inhibition was 30.5% (inactive).

With `CC(=O)Nc1ccc2c(c1)C(S)c1ccccc1-2` (stereo not given), the growth inhibition was 33.2% (inactive).

Turning to `CCN1CC(=O)N(C)C1=S`, the growth inhibition was 74.9% (active).

Consider `[O-][n+]1c(-c2ccccc2)c(Cl)c(-c2ccccc2)n1O`, for which the growth inhibition was 92.7% (active).

Consider `CCCCCCCCCCCCCCCCN(C)c1ccc(S(=O)(=O)O)cc1[N+](=O)[O-]`, for which the growth inhibition is 68.6% (inactive).

As to `Cc1ccc2c(c1)-c1c(c3c(c4c1-c1cc(C)ccc1CC4)C(=O)OC3=O)CC2`, the growth inhibition was 3.45% (inactive).

Regarding `C[N+](C)(CCO)Cc1ccccc1`, the growth inhibition is -30.6% (inactive).

For `CCOC(=O)C(C)(C)Oc1ccc2c(=O)cc(-c3ccccc3)oc2c1`, the growth inhibition was 92.5% (active).

On to `CS(=O)c1cc(=O)c2ccccc2s1` (stereo not given), for which the growth inhibition was 84.4% (active).

With `COC(=O)c1c[nH]c2ccc(Br)cc12`, the growth inhibition was 44% (inactive).

`CCCCN1C(=O)C(=O)N(c2ccccc2)C1=O`: the growth inhibition is 73.8% (active).

Consider `Cc1cc(N)c2cc(OCCOc3ccc4nc(C)cc(N)c4c3)ccc2n1`, for which the growth inhibition is 84.7% (active).

Turning to `Cc1c2c(c(C)c3c4c(oc13)CCCC4)C=NCC2`, the growth inhibition was 29.2% (inactive).

Regarding `CCCC(c1ccc(O)cc1)c1ccc(O)cc1`, the growth inhibition was 99.2% (active).

`CC(C)=NNc1ncnc2nc[nH]c12`: the growth inhibition is 25.6% (inactive).

In the case of `Clc1ccc(C2=Nc3ccccc3SC(c3ccc(Cl)c(Cl)c3)C2)c(Cl)c1` (stereo not given), the growth inhibition was 40.8% (inactive).

`N#Cc1c(Cl)nsc1-c1ccc([N+](=O)[O-])cc1`: the growth inhibition is 88.8% (active).

Take `C=CCSc1nc2ccccc2c(=O)n1Cc1ccco1`: the growth inhibition is -54.2% (inactive).

As for `COC(=O)CSc1nc2[nH]c(SC)c(C(N)=O)c2c(=O)n1-c1ccccc1`, the growth inhibition was 46.2% (inactive).

Regarding `Cc1cc2oc3c(ccc(=O)n3C)c(=O)c2c(C)c1Cl`, the growth inhibition is 25.9% (inactive).

Take `CC(=O)SC1C(=O)N(C)C(SC(C)=O)C(=O)N1C` (stereo not given): the growth inhibition was 95% (active).

Take `CCCCCCCCCCCCCCCCOCC(Cl)COP(=O)(O)OP(=O)(O)OCC1OC(n2cc(C)c(=O)[nH]c2=O)CC1O` (stereo not given): the growth inhibition is 63.1% (inactive).

In the case of `CCCCCCCCCCNC(=O)CBr`, the growth inhibition was 18.9% (inactive).

`O=Cc1c(Cn2ccnc2)c2cc([N+](=O)[O-])ccc2n1Cc1ccccc1`: the growth inhibition is 22.9% (inactive).

On to `C=C(C)C1CC2=C(O1)C(=O)c1ccccc1C2=O` (stereo not given), for which the growth inhibition is 59.9% (inactive).

For the compound `CC(C)C1=CC2=CCC3C(C)(C(=O)O)CCCC3(C)C2CC1` (stereo not given) (tested in a mixture with another compound), the growth inhibition is 88.5% (active).

For the compound `ClCC1CSC2(CCCCC2)O1` (stereo not given), the growth inhibition was 13.7% (inactive).

Regarding `Oc1cccc2ccc(SSc3ccc4cccc(O)c4n3)nc12`, the growth inhibition was 74.8% (active).

A further experiment in a line: NCI Yeast Anticancer Drug Screen. Data for the bub3 strain (AID 167). Particulars: S. cerevisiae bub3 mutant strain, at 5.0 µM (retest, dose inferred, filed as 0.5), stronger effect = higher value. The method, boiled down:
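Steps: expose the mutant yeast strain to compound; grow alongside vehicle-treated cultures; measure growth; express inhibition against the vehicle cultures.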
`CCC(c1ccc(OC)cc1)C(O)(CC)c1ccc(OC)cc1` (stereo not given): the growth inhibition was 11% (inactive).

For the compound `Cc1c(Cl)c(S(N)(=O)=O)cc2c1NC=NS2(=O)=O`, the growth inhibition was -13% (inactive).

On to `CCCCCCCCNc1ncnc2c1cnn2C`, for which the growth inhibition is 1% (inactive).

As for `Cc1cc(N)c(C)c2c1[nH]c1ccc(Br)cc12`, the growth inhibition was -3% (inactive).

For the compound `C(=C\c1cnnc2ccccc12)/c1ccco1`, the growth inhibition is -2% (inactive).

For the compound `Cc1cc(N(CCCCl)CCCCl)ccc1C=Nc1cccc(Cl)c1`, the growth inhibition is -1% (inactive).

On to `CCC[CH2][Sn]([CH2]CCC)([O]C(=O)c1cc(F)ccc1F)[O]C(=O)c1cc(F)ccc1F`, for which the growth inhibition is 22% (inactive).

In the case of `O=[N+]([O-])c1ccc(N2N=NC(CN3CCOCC3)C2N2CCOCC2)cc1` (stereo not given), the growth inhibition was 2% (inactive).

As to `O=CC(I)=C(c1ccccc1)c1ccccc1`, the growth inhibition is -2% (inactive).

Take `CCC/C(=N\O)S(=O)(=O)c1ccc(NN=O)nc1`: the growth inhibition is -33% (inactive).

With `COc1cc(Cc2n[nH]c(=S)n2-c2ccccc2)c(S(N)(=O)=O)cc1OC`, the growth inhibition was -2% (inactive).

In the case of `CC(=O)Nc1ccc(C(C)(C)c2ccc(C)cc2)cc1`, the growth inhibition is 4% (inactive).

On to `CC(C)=NOc1ccc([N+](=O)[O-])cc1[N+](=O)[O-]`, for which the growth inhibition is 4% (inactive).

On to `CC(=O)Nc1ccc2c(c1)C(S)c1ccccc1-2` (stereo not given), for which the growth inhibition was -1% (inactive).

With `CCN1CC(=O)N(C)C1=S`, the growth inhibition was 12% (inactive).

Take `[O-][n+]1c(-c2ccccc2)c(Cl)c(-c2ccccc2)n1O`: the growth inhibition is 8% (inactive).

Turning to `CCCCCCCCCCCCCCCCN(C)c1ccc(S(=O)(=O)O)cc1[N+](=O)[O-]`, the growth inhibition was 60% (inactive).

As to `Cc1ccc2c(c1)-c1c(c3c(c4c1-c1cc(C)ccc1CC4)C(=O)OC3=O)CC2`, the growth inhibition is 4% (inactive).

As to `C[N+](C)(CCO)Cc1ccccc1`, the growth inhibition was 8% (inactive).

`CCOC(=O)C(C)(C)Oc1ccc2c(=O)cc(-c3ccccc3)oc2c1`: the growth inhibition is -17% (inactive).

In the case of `CS(=O)c1cc(=O)c2ccccc2s1` (stereo not given), the growth inhibition is 0% (inactive).

On to `COC(=O)c1c[nH]c2ccc(Br)cc12`, for which the growth inhibition is 7% (inactive).

In the case of `CCCCN1C(=O)C(=O)N(c2ccccc2)C1=O`, the growth inhibition is -21% (inactive).

As for `Cc1cc(N)c2cc(OCCOc3ccc4nc(C)cc(N)c4c3)ccc2n1`, the growth inhibition was 79% (active).

Regarding `Cc1c2c(c(C)c3c4c(oc13)CCCC4)C=NCC2`, the growth inhibition was -8% (inactive).

In the case of `CCCC(c1ccc(O)cc1)c1ccc(O)cc1`, the growth inhibition was 1% (inactive).

Consider `CC(C)=NNc1ncnc2nc[nH]c12`, for which the growth inhibition was 5% (inactive).

`Clc1ccc(C2=Nc3ccccc3SC(c3ccc(Cl)c(Cl)c3)C2)c(Cl)c1` (stereo not given): the growth inhibition is 9% (inactive).

For `N#Cc1c(Cl)nsc1-c1ccc([N+](=O)[O-])cc1`, the growth inhibition is -6% (inactive).

Take `C=CCSc1nc2ccccc2c(=O)n1Cc1ccco1`: the growth inhibition was 45% (inactive).

With `COC(=O)CSc1nc2[nH]c(SC)c(C(N)=O)c2c(=O)n1-c1ccccc1`, the growth inhibition is 18% (inactive).

As for `Cc1cc2oc3c(ccc(=O)n3C)c(=O)c2c(C)c1Cl`, the growth inhibition is 18% (inactive).

As to `CC(=O)SC1C(=O)N(C)C(SC(C)=O)C(=O)N1C` (stereo not given), the growth inhibition was 0% (inactive).

For the compound `CCCCCCCCCCCCCCCCOCC(Cl)COP(=O)(O)OP(=O)(O)OCC1OC(n2cc(C)c(=O)[nH]c2=O)CC1O` (stereo not given), the growth inhibition is 50% (inactive).

For the compound `CCCCCCCCCCNC(=O)CBr`, the growth inhibition was 14% (inactive).

Turning to `O=Cc1c(Cn2ccnc2)c2cc([N+](=O)[O-])ccc2n1Cc1ccccc1`, the growth inhibition was -3% (inactive).

Turning to `C=C(C)C1CC2=C(O1)C(=O)c1ccccc1C2=O` (stereo not given), the growth inhibition is 59% (inactive).

For `CC(C)C1=CC2=CCC3C(C)(C(=O)O)CCCC3(C)C2CC1` (stereo not given) (tested in a mixture with another compound), the growth inhibition is -14% (inactive).

In the case of `ClCC1CSC2(CCCCC2)O1` (stereo not given), the growth inhibition is -13% (inactive).

As for `Oc1cccc2ccc(SSc3ccc4cccc(O)c4n3)nc12`, the growth inhibition was 96% (active).

The values above are taken from PubChem BioAssay (NCI).
